Shown are actives, neighbours in structure and some others; about 18% of the full set was active somewhere.
HepG2 viability – qHTS for Inhibitors of TGF-b: Cytotox Counterscreen. HepG2 CAGA-GFP viability, ATP luminescence, 18 h. Potency, µM (top dose mostly 46.1 µM), for the others: top-dose activity change, negative = cytotoxicity, actives largely listed as cytotoxic. 410,000 compounds, 0.76% hits. AID 588856, 2011; further: potency means the concentration at half of the fitted maximal effect
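HepG2 CAGA-GFP cells (1000/well, DMEM with 1% FBS) received compound, then TGF-beta at 500 pg/mL final, and were incubated 18 hours at 37 degrees C. Viability was read by CellTiter-Glo luminescence. Media-only wells were set as complete cell-killing and DMSO as no toxicity.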
TGFb inhibitor – qHTS for Inhibitors of TGF-b | HepG2 CAGA-GFP TGF-b/SMAD3 reporter, GFP fluorescence, 18 h; TGF-beta stimulated, 500 pg/mL final | Potency, µM (top dose mostly 46.1 µM), without a hit: top-dose activity, negative = inhibition, most hits filed as inhibitors | 410,000 compounds, 1.2% hits | AID 588855, 2011; further: potency means the concentration at half of the fitted maximal effect; on the % scale 0 is the no-effect control and ±100 the full control effect; nearly all actives have a fitted effect of over 65% in size
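Read-out: total well GFP (ex488/em500-530) summed from mean per-cell fluorescence. Cells: HEPG2 CAGA-GFP, 1% FBS DMEM, 18 h at 37 degrees C with 500 pg/mL final TGF-beta. Unstimulated wells served as the full-inhibition control; stimulated DMSO wells = 0%.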
DT40 TDP1 no CPT – qHTS for Inhibitors of human tyrosyl-DNA phosphodiesterase 1 (TDP1): qHTS in cells in absence of CPT; DT40 Tdp1-/- hTDP1 cells, no CPT, ATP luminescence, 48 h; Potency, µM (series often up to 46.2 µM), for inactives: at the top dose activity change, negative = growth inhibition, hits mostly inhibitors; 420,000 compounds, 15% hits; AID 686978, 2013; further: potency means the concentration at half of the fitted maximal effect; on the % scale 0 is the no-effect control and ±100 the full control effect; nearly all actives have a fitted effect of over 55% in size
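Readout: luminescence from CellTiter-Glo after 30 min in the dark at RT. Cells: DT40 Tdp1-/- with stable hTDP1, 400/well. Exposure: compounds alone, ≥48 hr, 37 °C.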
IL1B secr inh – qHTS for Inhibitors of Inflammasome Signaling: IL-1-beta AlphaLISA Primary Screen; 360,000 compounds, 4.7% hits; THP-1 LPS/ATP IL-1B secretion, AlphaLISA, 16 h; hits give low values; activity change, % at 57.5 µM; in the data active means activity change below about -50%; inconclusive means mostly about -30% to -49%; further: on the % scale 0 is the no-effect control and ±100 the full control effect
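Secreted IL-1B measured by AlphaLISA bead assay after 16 h compound exposure of THP-1 cells; compounds (final up to 57.5 uM) added 1 h before LPS (250 ng/mL) and ATP (1.25 mM) stimulation; lower signal means less secretion.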
TDP1 inh – qHTS Assay for Inhibitors of Tyrosyl-DNA Phosphodiesterase (TDP1); Potency, µM (top dose mostly 130 µM), inactives show at the highest dose activity change, negative = inhibition, hits mostly inhibitors; AID 485290, 2010; 350,000 compounds, 0.28% hits; Tyrosyl-DNA phosphodiesterase 1 (Homo sapiens), Q9NUW8; recombinant TDP1, AlphaScreen DNA substrate cleavage; further: potency means the concentration at half of the fitted maximal effect; on the % scale 0 is the no-effect control and ±100 the full control effect; nearly all actives have a fitted effect of over 40% in size
Target sequence (Q9NUW8 whole entry, looked up): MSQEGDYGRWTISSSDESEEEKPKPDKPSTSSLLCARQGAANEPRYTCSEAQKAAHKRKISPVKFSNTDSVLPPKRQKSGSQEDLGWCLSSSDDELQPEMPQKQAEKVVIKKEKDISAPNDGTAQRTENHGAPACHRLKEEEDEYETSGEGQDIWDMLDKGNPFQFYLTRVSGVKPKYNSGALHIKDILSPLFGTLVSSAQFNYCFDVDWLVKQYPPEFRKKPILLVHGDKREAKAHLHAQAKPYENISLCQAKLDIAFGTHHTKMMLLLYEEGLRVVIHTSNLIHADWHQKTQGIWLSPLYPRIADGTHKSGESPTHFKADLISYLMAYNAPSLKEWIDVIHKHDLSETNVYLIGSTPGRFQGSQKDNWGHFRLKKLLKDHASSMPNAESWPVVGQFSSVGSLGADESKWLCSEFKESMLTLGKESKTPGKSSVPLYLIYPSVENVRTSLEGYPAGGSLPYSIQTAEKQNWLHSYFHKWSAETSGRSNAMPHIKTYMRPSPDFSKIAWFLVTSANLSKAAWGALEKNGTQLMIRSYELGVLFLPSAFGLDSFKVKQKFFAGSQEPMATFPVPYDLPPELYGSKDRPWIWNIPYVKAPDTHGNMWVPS
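Enzyme-compound mixtures sat 15 min at room temperature, followed by a 5 min reaction with 15 nM final substrate and 10 min with AlphaScreen beads. Recombinant human Tdp1 was used at 1 nM final.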
TDP1 cell CPT – qHTS for Inhibitors of human tyrosyl-DNA phosphodiesterase 1 (TDP1): qHTS in cells in presence of CPT; 420,000 compounds, 12% hits; chicken DT40 Tdp1-/-;hTDP1 cells + 20 nM CPT, ATP luminescence, 48 h; AID 686979, 2013; Potency, µM (series often up to 46.2 µM), for the others: at the highest dose activity change, negative = growth inhibition, most hits filed as inhibitors; further: potency means the concentration at half of the fitted maximal effect; on the % scale 0 is the no-effect control and ±100 the full control effect; nearly all actives have a fitted effect of over 55% in size
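Cell growth measured by CellTiter-Glo luminescence after a minimum 48 h, 37 C compound exposure with 20 nM CPT in Tdp1-knockout DT40 cells stably expressing hTDP1, seeded 400/well; qHTS titration format.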
The depositor's hits bear a star; ? = inconclusive; . = no result shown; [ ] = another dose, or the depositor's remark. Unless noted, the call rests on the fitted dose curve; in most records, active means well fitted curve in the direction sought with a large enough effect; inconclusive means small, poorly fitted or top-dose-only effect, or another doubt; inactive means no such curve, though single readings can be large; an effect the other way counts as inactive or inconclusive.

SMILES	HepG2 viability	TGFb inhibitor	DT40 TDP1 no CPT	IL1B secr inh	TDP1 inh	TDP1 cell CPT
CCCNC(=O)COC(=O)c1ccccc1C(=O)c1ccc(Cl)c([N+](=O)[O-])c1	-28%	?	10µM*	-103*	3%	?
COc1cc(OC)cc(C(=O)OCC(=O)NCc2ccco2)c1	-34%	-5%	14%	0	-8%	-13%
CN(C)c1nc(N)c(C(=O)N=C(N)N)nc1Cl	-7%	-3%	-26%	-20	7%	-26%
C[C@@]12C(=O)Nc3cc(Cl)ccc3C(=O)N1[C@H]1c3cc(Cl)ccc3OC[C@@H]1[C@@H]2c1ccccc1	-18%	?	?	-13	1%	18µM*
CCOc1ccc(C(=O)Nc2nnc(SCc3cc(=O)c4cc(C)ccc4[nH]3)s2)cc1	5%	-1%	-29%	.	0%	-26%
CN1OC[C@@H]2CN(S(=O)(=O)c3ccccc3)[C@H](c3ccccc3Br)C[C@@H]21	3%	2%	-26%	19	.	-18%
CCN1CCN(c2ccc(S(=O)(=O)N3CCCCC3)cc2NC(=O)c2cccc(C)c2)CC1	-4%	-14%	?	?	1%	?
COc1ccc(N(CC(=O)NCCSc2ccccn2)S(=O)(=O)c2ccccc2)cc1Cl	24%	0%	?	-7	0%	16µM*
CC1CCCCC1NC(=O)c1ccco1 (stereo not given)	-6%	26%	0%	-4	-19%	-3%
C(#Cc1ccccc1)C[N+]1(CC#Cc2ccccc2)CCCC1	0%	-4%	1µM*	?	1%	1.8µM*
COc1ccc(CN2CC(=O)N(c3ccc(Cl)cc3)C2=S)cc1OC	-16%	0%	?	?	.	?
Cc1ccccc1C(=O)N/N=C/c1ccccn1	3%	-7%	?	14	6%	?
Cc1ccc(S(=O)(=O)N2CCCN(S(=O)(=O)c3ccc4c(c3)OCCO4)CC2)cc1	-5%	-15%	11µM*	-23	5%	11µM*
S=C(NCCC(c1ccccc1)c1ccccc1)Nc1ccccc1Cl	-48%	?	?	3	6%	?
COC(=O)c1c(SC)nc2ccccc2c1OCc1ccc(C)cc1C	-31%	-39%	26µM*	.	-5%	?
CN(C)CCNC(=O)c1ccc(Cn2c(SCc3ccc(F)cc3)nc3cccnc32)cc1	-41%	15%	?	.	-1%	?
COc1ccc(Br)c(C(=O)Nc2cc3c(cc2N2CCCC2)n(C)c(=O)c(=O)n3C)c1	-37%	-12%	21µM*	.	8%	16µM*
Nc1ccc(C=O)cc1	-19%	?	-10%	.	.	-20%
O=C(NC1CCCCC1)N1CCN(c2ccc([N+](=O)[O-])cc2)CC1	-4%	-8%	?	?	2%[56.1 µM]	13µM*
Cc1cccc(NC(=O)CCc2ccc(N3C(N)=NC(N)=NC3(C)C)cc2)c1	-52%	-8%	0.37µM*	5	.	0.33µM*
O=C(/C=C/c1ccccc1)COC(=O)c1ccccc1	-19%	-5%	9.2µM*	-8	.	?
Cc1ccccc1-c1noc(-c2nnn(-c3ccccc3C)c2N)n1	1%	6%	4%	.	-3%	11%
